Records with an inconclusive call do not appear. The source made the active and inactive calls. Unless noted, calls follow the shape of the dose curve; as a rule, active = well fitted curve in the direction sought with a large enough effect; inconclusive = small, poorly fitted or top-dose-only effect, or another doubt; inactive = no such curve, though single readings can be large; an effect the other way counts as inactive or inconclusive.

Assay [1] deals with Cytochrome P450 3A4 (Homo sapiens) (UniProt P08684). Briefly: qHTS Assay for Activators of Cytochrome P450 3A4 (AID 885). Also: nearly all actives have a fitted effect of over 65% in size. Also: potency is read from the fitted curve at half-maximal effect. The procedure, abridged: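 Human CYP3A4 dealkylates Luciferin-PPXE to luciferin, which luciferase detection converts to light. Substrate was at its KM (25uM), buffer 200mM KPO4, reaction 60 min at RT.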
Chain of Cytochrome P450 3A4 (Homo sapiens) (P08684 whole entry, looked up): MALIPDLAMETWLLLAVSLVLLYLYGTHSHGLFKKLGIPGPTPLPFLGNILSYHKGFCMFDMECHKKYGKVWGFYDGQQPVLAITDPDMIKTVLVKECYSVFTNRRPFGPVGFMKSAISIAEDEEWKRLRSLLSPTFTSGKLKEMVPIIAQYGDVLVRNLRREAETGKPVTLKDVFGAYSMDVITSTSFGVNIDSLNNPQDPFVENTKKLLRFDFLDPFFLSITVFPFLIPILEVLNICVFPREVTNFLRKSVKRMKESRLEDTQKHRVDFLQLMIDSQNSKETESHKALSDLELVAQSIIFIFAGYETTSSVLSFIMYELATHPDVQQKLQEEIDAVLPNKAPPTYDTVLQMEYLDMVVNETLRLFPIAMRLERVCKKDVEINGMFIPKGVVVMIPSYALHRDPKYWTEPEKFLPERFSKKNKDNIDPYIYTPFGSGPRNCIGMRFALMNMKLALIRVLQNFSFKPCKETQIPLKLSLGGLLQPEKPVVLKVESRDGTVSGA
(In general: Quantitative high-throughput screening tests each substance at several concentrations.)

The nature of assay [2]: S16 Schwann cell PMP22 intronic element firefly luciferase assay (AID 624032). Also: nearly all actives have a fitted effect of over 30% in size. The procedure, abridged: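 Rat S16 Schwann cells stably carrying firefly luciferase driven by a PMP22 intronic element, in 10% FBS, treated 24 h at 37 C. ONE-Glo luminescence normalized to PTC124 control and DMSO (0%); curves classed by r2, magnitude and activity.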
The test system of another assay is ATS95. Briefly: qHTS profiling for inhibitors of Plasmodium falciparum proliferation (AID 504749). Also: nearly all actives have a fitted effect of over 60% in size. Also: potency is read from the fitted curve at half-maximal effect. Conditions: P. falciparum in erythrocytes, SYBR Green DNA, 72 h; series mostly up to 12.8 µM. The procedure, abridged:
(§1)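 Each compound contacts P. falciparum-infected red blood cells for 72 h at 37 C; lysis buffer (Tris, EDTA, saponin, Triton X, SYBR Green I) is added and fluorescence measured next morning; values normalized to controls.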

The test system of the next assay is CP260. The description is as above. The settings on record: P. falciparum in erythrocytes, SYBR Green DNA, 72 h; series mostly up to 12.8 µM. The procedure, abridged: as §1
The next assay relates to CP266. The description is as above. Conditions: P. falciparum in erythrocytes, SYBR Green DNA, 72 h; series mostly up to 28.7 µM. The procedure, abridged:
as §1

A further assay has as its system CP269. Described as above. The settings on record: P. falciparum in erythrocytes, SYBR Green DNA, 72 h; series mostly up to 12.8 µM. The procedure, abridged: as §1
A further assay concerns CP297. Described as above. Conditions: P. falciparum in erythrocytes, SYBR Green DNA, 72 h; series mostly up to 12.8 µM. The procedure, abridged:
as §1

For another assay, the system named is CP315. The description is as above. The settings on record: P. falciparum in erythrocytes, SYBR Green DNA, 72 h; series mostly up to 12.8 µM. The procedure, abridged: as §1
For a further assay, the system named is DIV14. The description is as above. Conditions: P. falciparum in erythrocytes, SYBR Green DNA, 72 h; series mostly up to 12.8 µM. The procedure, abridged: as §1
The next assay concerns DIV17. Described as above. The settings on record: P. falciparum in erythrocytes, SYBR Green DNA, 72 h; series mostly up to 12.8 µM. The procedure, abridged:
as §1

The next assay concerns GB4. The description is as above. Conditions: P. falciparum in erythrocytes, SYBR Green DNA, 72 h; series mostly up to 12.8 µM. The procedure, abridged: as §1
The test system of a further assay is P93_24. Described as above. The settings on record: P. falciparum in erythrocytes, SYBR Green DNA, 72 h; series mostly up to 12.8 µM. The procedure, abridged: as §1
The next assay relates to W2. The assay is described as above. Conditions: P. falciparum in erythrocytes, SYBR Green DNA, 72 h; series mostly up to 12.8 µM. The procedure, abridged:
as §1

A further assay has as its system CP192. The description is as above. The settings on record: P. falciparum in erythrocytes, SYBR Green DNA, 72 h; series mostly up to 28.7 µM. The procedure, abridged: as §1
Assay [3] has as its target Guanine nucleotide-binding protein G(i) subunit alpha-1 (Homo sapiens) (UniProt P63096). Put plainly: qHTS Assay for Inhibitors of RGS12 GoLoco Motif Activity (Green Fluorophore) (AID 879). Also: potency is read from the fitted curve at half-maximal effect. The procedure, abridged: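 A drop in FITC polarization marked displacement of the FITC-tagged RGS12 GoLoco peptide (10 nM) from Gαi1 (50 nM). Compounds were incubated 10 min at room temperature in Tris pH 7.5 buffer containing 150 mM NaCl, 0.1 mM GDP and 0.05% NP40; unlabeled peptide titration served as control.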

Assay [4] addresses Pyruvate kinase (Leishmania mexicana) (UniProt Q27686). Briefly: qHTS Validation Assay for Inhibitors of Leishmania Mexicana Pyruvate Kinase (AID 945). The procedure, abridged: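 The enzyme is a highly purified E451W mutant of LmPYK used at 0.2 nM. It converts 0.5 mM PEP and 0.1 mM ADP over 1 h at room temperature; product ATP is quantified by luciferase luminescence relative to DMSO controls.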

Assay [5] concerns the target Pyruvate kinase PKM (Homo sapiens) (UniProt P14618). Briefly: qHTS Assay for Activators of Human Muscle Pyruvate Kinase (AID 954; active = well fitted curve in the direction sought with a large enough effect, not every such curve was filed as active). The procedure, abridged: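 Compound pinned into substrate mix (0.5 mM PEP, 0.1 mM ADP), then 0.1 nM PKM2 added; 1 h, RT. Stop/detection luciferase reagent added, luminescence read. Normalized to no-inhibition and no-enzyme or reference-inhibitor controls.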

Assay [6] addresses Alpha-galactosidase A (Homo sapiens) (UniProt P06280). Put plainly: Counterscreen for Glucocerebrosidase Inhibitors: qHTS Assay for Human alpha-Galactosidase at pH 4.5 (AID 992). The procedure, abridged:
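Steps: enzyme (2 nM final), then compound across 0.7 nM to 77 uM, then 80 uM fluorogenic galactopyranoside substrate; incubate 20 min at room temperature; quench at pH 10; measure fluorescence at 365/440 nm.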

For assay [7], the target named is alpha-glucosidase (Oryza sativa, rice) (UniProt Q653V4). Briefly: Counterscreen for Glucocerebrosidase Inhibitors: qHTS Assay for Rice alpha-Glucosidase at pH 5.0 (AID 997). The procedure, abridged: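 Endpoint fluorogenic assay at pH 5.0: compounds (0.7 nM to 77 uM) titrated against 4 nM rice enzyme and 400 uM 4-MU-alpha-glucoside for 20 min at room temperature; NaOH/glycine stop, read ex 365/em 440 nm, Hill-fitted AC50.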

Assay [8] is described as follows: qHTS Assay for Identification of Small Molecule Agonists for Thrombopoietin (TPO) Signaling Pathway (AID 917). The procedure, abridged: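 Quantitative HTS for pathway activators: compounds were pin-transferred onto IL-3-starved Ba/F3 cells expressing human TPO receptor, TPO was added at its EC50 (26 pM final), and after 24 hrs at 37 C reporter luciferase was measured.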

Chain of Pyruvate kinase (Leishmania mexicana) (Q27686 2-499 E452W): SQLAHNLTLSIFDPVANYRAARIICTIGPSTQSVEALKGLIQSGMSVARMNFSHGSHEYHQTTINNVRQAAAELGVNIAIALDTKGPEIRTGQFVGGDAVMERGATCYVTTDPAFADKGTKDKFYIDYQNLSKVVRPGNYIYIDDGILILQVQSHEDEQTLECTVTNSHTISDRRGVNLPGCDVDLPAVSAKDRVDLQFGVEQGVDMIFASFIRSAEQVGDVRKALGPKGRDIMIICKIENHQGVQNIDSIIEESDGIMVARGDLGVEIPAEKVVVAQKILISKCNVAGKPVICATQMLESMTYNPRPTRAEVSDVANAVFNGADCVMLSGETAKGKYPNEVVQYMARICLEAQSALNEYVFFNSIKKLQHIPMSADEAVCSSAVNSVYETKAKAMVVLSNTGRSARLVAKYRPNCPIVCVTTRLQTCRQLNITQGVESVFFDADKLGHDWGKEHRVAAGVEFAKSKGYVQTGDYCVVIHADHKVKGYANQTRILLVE
Chain of Alpha-galactosidase A (Homo sapiens) (P06280 whole entry, looked up): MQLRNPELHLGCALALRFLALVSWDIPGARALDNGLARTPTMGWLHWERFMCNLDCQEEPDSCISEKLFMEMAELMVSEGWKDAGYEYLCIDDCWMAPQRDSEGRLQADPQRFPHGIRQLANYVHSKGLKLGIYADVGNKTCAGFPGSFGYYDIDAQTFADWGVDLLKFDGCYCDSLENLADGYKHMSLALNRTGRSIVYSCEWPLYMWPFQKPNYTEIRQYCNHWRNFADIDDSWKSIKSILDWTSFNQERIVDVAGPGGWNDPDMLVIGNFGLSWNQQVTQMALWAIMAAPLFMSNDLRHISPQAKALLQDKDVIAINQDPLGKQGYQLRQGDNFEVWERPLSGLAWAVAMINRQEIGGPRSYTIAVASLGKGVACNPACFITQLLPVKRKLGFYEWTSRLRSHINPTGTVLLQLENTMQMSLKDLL
Chain of Pyruvate kinase PKM (Homo sapiens) (P14618 whole entry, looked up): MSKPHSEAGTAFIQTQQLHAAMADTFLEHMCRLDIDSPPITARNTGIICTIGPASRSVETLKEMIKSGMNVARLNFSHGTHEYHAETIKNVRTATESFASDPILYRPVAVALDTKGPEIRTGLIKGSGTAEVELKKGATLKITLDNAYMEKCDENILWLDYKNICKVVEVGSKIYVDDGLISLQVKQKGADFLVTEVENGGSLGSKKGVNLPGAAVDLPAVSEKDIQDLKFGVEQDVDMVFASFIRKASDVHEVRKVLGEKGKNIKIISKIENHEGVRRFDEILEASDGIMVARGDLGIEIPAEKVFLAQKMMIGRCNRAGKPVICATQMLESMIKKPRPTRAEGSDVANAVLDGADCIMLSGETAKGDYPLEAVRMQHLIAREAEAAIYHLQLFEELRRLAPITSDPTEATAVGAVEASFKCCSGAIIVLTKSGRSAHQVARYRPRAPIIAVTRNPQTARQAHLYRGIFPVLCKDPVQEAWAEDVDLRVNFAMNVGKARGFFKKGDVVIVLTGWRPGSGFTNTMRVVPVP
Chain of Guanine nucleotide-binding protein G(i) subunit alpha-1 (Homo sapiens) (P63096 whole entry, looked up): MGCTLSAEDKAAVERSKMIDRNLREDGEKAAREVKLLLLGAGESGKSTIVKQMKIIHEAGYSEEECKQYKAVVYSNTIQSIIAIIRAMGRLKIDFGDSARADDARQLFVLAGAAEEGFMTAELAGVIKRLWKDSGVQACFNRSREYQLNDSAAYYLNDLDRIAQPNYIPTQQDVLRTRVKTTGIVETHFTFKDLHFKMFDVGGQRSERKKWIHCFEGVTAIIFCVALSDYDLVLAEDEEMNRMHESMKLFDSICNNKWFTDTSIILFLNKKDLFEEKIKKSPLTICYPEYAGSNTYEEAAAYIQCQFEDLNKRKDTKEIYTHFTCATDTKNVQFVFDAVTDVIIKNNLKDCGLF

Consider `C/C=C\C(=O)N(CC)c1ccccc1C`, for which the Potency in assay [1] was 7940 nM (active). The Potency result (in assay [2]; with ATS95; in the assay with CP260; in the assay on CP266; in the assay on CP269; in the assay with CP297) was “inactive” in each case. For the same compound, the Potency result in the assay with CP315, with DIV14, in the assay on DIV17, with GB4, in the assay on P93_24 and in the assay on W2 was “inactive” throughout.
Consider `CC(C)(O/N=C(\C(=O)N[C@@H]1C(=O)N2C(C(=O)[O-])=C(C[n+]3ccccc3)CS[C@@H]12)c1csc(N)n1)C(=O)O`, for which the Potency result (in assay [2]; with ATS95; with CP192; in the assay with CP260; in the assay with CP266; in the assay with CP269) was “inactive” each time. In addition, the Potency result in the assay with CP297, in the assay on CP315, with DIV14, in the assay on DIV17, in the assay on GB4 and in the assay on P93_24 was “inactive” in each case. Besides, the Potency entry with W2 is “inactive”.
`CCN(CC)CC#CCOC(=O)[C@@](O)(c1ccccc1)C1CCCCC1`: the Potency entry (in assay [3]; in assay [1]; in assay [2]; with CP192; in the assay with CP266; in the assay with CP315) was “inactive” throughout. Further, the call in assay [4], in [5], in assay [6] and in [7] was inactive. The Potency in the assay with DIV14 was 7570 nM (active); in the assay on DIV17 it was 4780 nM (active); in the assay on W2, 5360 nM (active).
Consider `CCN(CC)CCC[C@H](C)Nc1ccnc2cc(Cl)ccc12`, for which the Potency entry in assay [3] and in assay [2] was “inactive” each time. The compound was classed as inactive in assay [8], in [4], in [5], in assay [6] and in [7]. Besides, the Potency is 10000 nM (active) with ATS95; 3980 nM (active) in the assay on CP260; 9530 nM (active) with CP269; 1690 nM (active) with DIV14; 3790 nM (active) with DIV17; 1510 nM (active) in the assay on GB4. Also, the Potency is 2820 nM (active) in the assay on P93_24 and 6010 nM (active) in the assay on W2.
For `NC(N)=NC[C@@H]1COC2(CCCCC2)O1`, the Potency result (in assay [2]; with ATS95; with CP192; with CP260; in the assay with CP266; with CP269) was “inactive” in each case. Further, the Potency entry in the assay with CP297, with CP315, with DIV14, in the assay on GB4, in the assay with P93_24 and with W2 was “inactive” each time.
For the compound `CO[C@H]1C[C@@H](O[C@@H]2[C@H](C)[C@H](O[C@@H]3O[C@@H](C)C[C@@H](N(C)C)[C@@H]3O)[C@H](C)C[C@]3(CO3)C(=O)[C@H](C)[C@H](O)[C@H](C)[C@H](C)OC(=O)[C@@H]2C)O[C@@H](C)[C@H]1O`, the Potency entry (in assay [1]; in assay [2]; with ATS95; with CP192; in the assay on CP260; in the assay on CP266) was “inactive” throughout. Besides, the Potency entry in the assay with CP269, in the assay on CP297, with CP315, in the assay on DIV14, with DIV17 and in the assay on GB4 was “inactive” in each case. The Potency entry with P93_24 and in the assay on W2 was “inactive” throughout.
On to `CC(C)COC[C@H](CN(Cc1ccccc1)c1ccccc1)N1CCCC1`, for which the Potency entry in assay [3] and in [1] was “inactive” each time. The outcome in assay [8], in assay [4], in assay [5], in assay [6] and in assay [7] was inactive.
As to `CCN(CC)CCC[C@H](C)Nc1c2ccc(Cl)cc2nc2ccc(OC)cc12`, the Potency in [3] is 25100 nM (active); in the assay with ATS95, 631 nM (active); in the assay on CP192 it was 478 nM (active); in the assay on CP260, 501 nM (active); in the assay on CP266, 1510 nM (active); in the assay on CP269, 757 nM (active). Also, the Potency with CP297 was 536 nM (active); with CP315, 3010 nM (active); in the assay with DIV14 it was 478 nM (active); in the assay on DIV17 it was 536 nM (active); in the assay with GB4, 379 nM (active); in the assay with P93_24, 562 nM (active). In addition, in the assay with W2, the Potency was 338 nM (active). The Potency entry in [1] is “inactive”. In addition, the compound was classed as inactive in assay [4], in assay [5], in assay [6] and in [7].

The record behind these values is PubChem BioAssay (NCATS).
